In all, about 35,000 sequences were measured (“fluorescence intensity (a.u.)”: median about 10,000, highest 2% from about 52,000 on). Shown is part of a subset that was picked to be rich in the highest values.
target: T1, OsWOX13 (Oryza sativa, UniProt Q5QMM3 1-267); experiment: protein-binding microarray (RPBM); PBS, 2% BSA, 51.3 ng/ul salmon testes DNA, 50 uM zinc acetate, 200 nM TF, 25 C, 1 h; high values mean tight binding; details: protein: recombinant; tags: N-terminal polyhistidine and DsRed monomer fusion (pET32a); label: CyDye5-dUTP incorporated in the synthesized complementary strand; 3' TTTTT single-stranded linker to array surface; dsDNA, one strand shown
T1 sequence: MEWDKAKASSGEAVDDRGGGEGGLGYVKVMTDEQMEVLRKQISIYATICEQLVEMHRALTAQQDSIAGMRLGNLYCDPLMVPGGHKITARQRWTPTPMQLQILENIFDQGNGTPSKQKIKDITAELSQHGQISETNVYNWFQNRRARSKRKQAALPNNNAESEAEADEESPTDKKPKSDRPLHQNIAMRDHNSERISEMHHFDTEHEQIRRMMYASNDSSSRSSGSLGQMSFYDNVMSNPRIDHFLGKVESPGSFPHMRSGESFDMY
In short: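 In PBS with 2% BSA, salmon testes DNA and 50 µM zinc acetate, 200 nM protein was incubated on a custom Agilent array at 25 °C for 1 h and then washed off. The array had been made double-stranded by primer extension with Cy5-dUTP and blocked with 2% BSA. The proteins were transcription factors fused N-terminally to polyhistidine and DsRed, expressed in E. coli BL21-CodonPlus and purified on Ni–NTA. The binding signal is per-feature fluorescence intensity (arbitrary units) from an Axon 4000B scanner.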

Sequence	binding signal
CTAATAACAAAACAAATTACAGATTTCGCCTGTAATATGCCGGAGTCACCTAGTGCAG	9460 fluorescence intensity (a.u.)
CTTGATTTATTATTTACCATGTTAGAAATGTTTATTTATACGGAGTCACCTAGTGCAG	29600 fluorescence intensity (a.u.)
GTAGCAAATTTACAAATTTGCAGGGCTAGCTGTTGCGGTGCGGAGTCACCTAGTGCAG	11100 fluorescence intensity (a.u.)
GATGAAACATATATTGACTGTAACATGTAGATTACATGATCGGAGTCACCTAGTGCAG	6110 fluorescence intensity (a.u.)
AATAAAACTTACATGAGTTAATTGAGTGAGAAATTAATTCCGGAGTCACCTAGTGCAG	4550 fluorescence intensity (a.u.)
GAGTTGATTTGCGTTGTCTCTCCGTCTCTTTCTTATTAATCGGAGTCACCTAGTGCAG	20800 fluorescence intensity (a.u.)
GTTTTAGCTAATATTTAATTAATCATGTGCTAATGAGCTACGGAGTCACCTAGTGCAG	8590 fluorescence intensity (a.u.)
AGTGATTAATTCATTCCAAAAGACAGTAGCGACATCTATTCGGAGTCACCTAGTGCAG	20300 fluorescence intensity (a.u.)
TTGCTATTTGTTGGTTTGATTTATTGCTACTGCAACAGATCGGAGTCACCTAGTGCAG	3880 fluorescence intensity (a.u.)
ACTTAATTATGTTGTGGTTAATTAGCCCCGAAATGGTCGTCGGAGTCACCTAGTGCAG	52900 fluorescence intensity (a.u.)
CAAATTCCAATCATCTCCAAAACCACTTCGCAAATAAATTCGGAGTCACCTAGTGCAG	17900 fluorescence intensity (a.u.)
CTAACTCAATGATTAAAATCTCGCCAGATCCCTCCTGCGTCGGAGTCACCTAGTGCAG	16700 fluorescence intensity (a.u.)
TCGAAAGTAATTAGTACTAGATTGATTGTCAGTTCAGTCTCGGAGTCACCTAGTGCAG	53100 fluorescence intensity (a.u.)
TCGGTCTGCAAACAAATTGATTGATTTGTTTTCCTTTTGCCGGAGTCACCTAGTGCAG	47100 fluorescence intensity (a.u.)
AGTCTAATTGAGTGATTGTATACATGTTCAATGTTCATGGCGGAGTCACCTAGTGCAG	65300 fluorescence intensity (a.u.)
TGCTAATTGGGGATTTTCACATTCATGCTGTGTTAGCAGGCGGAGTCACCTAGTGCAG	54700 fluorescence intensity (a.u.)
TGTAACAAACAGGCTGTAACGGCACCGTAATAAACCCAACCGGAGTCACCTAGTGCAG	6570 fluorescence intensity (a.u.)
GAATGGTCCAACAAGGAGACTGAGGAATGGTCAACACATTCGGAGTCACCTAGTGCAG	59700 fluorescence intensity (a.u.)
AACAGTTCTGCTGAACCTCTTTTGCCTGCCCAAATCAAAACGGAGTCACCTAGTGCAG	7650 fluorescence intensity (a.u.)
TTGATTAATTTGACGTCGATGCTACTAATAGTTAACCTTCCGGAGTCACCTAGTGCAG	54200 fluorescence intensity (a.u.)
CGTGTGCAGTGCAGTGATGATTGAGAAAGGCCATGCCATACGGAGTCACCTAGTGCAG	3900 fluorescence intensity (a.u.)
TTGACTATTAAATTGGCTATAGATAAATTGGAGCTAGTAGCGGAGTCACCTAGTGCAG	23600 fluorescence intensity (a.u.)
TTGGTGATTGAATCTGAACATGCTGGCCTTTGGGATGACTCGGAGTCACCTAGTGCAG	28400 fluorescence intensity (a.u.)
ATTTGAATAATTAGGGAGTCTATGAACAGAAACATAGACCCGGAGTCACCTAGTGCAG	6000 fluorescence intensity (a.u.)
GTTTGATTGCTTAATTAATTTCCAAATGCGCAATCATGCACGGAGTCACCTAGTGCAG	64800 fluorescence intensity (a.u.)

Sequence	binding signal
TCTAATTAGTAAACTGTAGTAGTGAGCAAATTGTACTAGACGGAGTCACCTAGTGCAG	20900 fluorescence intensity (a.u.)
CATAATTAAAATACTTAAAATATGTGCTCGTAATTATTTACGGAGTCACCTAGTGCAG	6000 fluorescence intensity (a.u.)
ATTTAAATGAGATGATTGATGGGGCAATTAGTACTCTAGACGGAGTCACCTAGTGCAG	38600 fluorescence intensity (a.u.)
AATTGTCCCTGATTGACACCTCTTACTTGACCCTTCTTTCCGGAGTCACCTAGTGCAG	42600 fluorescence intensity (a.u.)
GTCAATCATTGTTCTATGAGCTAGATGATAAAGATGACAACGGAGTCACCTAGTGCAG	8180 fluorescence intensity (a.u.)
AGTCAGATGCTCATAATTGAAAGAAATGCTAGGGCCTGAACGGAGTCACCTAGTGCAG	15200 fluorescence intensity (a.u.)
CTCTGTAACTATATAATTTCGTGCCAGATCGAAACTATGTCGGAGTCACCTAGTGCAG	4040 fluorescence intensity (a.u.)
TCTAATGATGATTGTAAGCCGTACAATTTACTAAAAGATACGGAGTCACCTAGTGCAG	15000 fluorescence intensity (a.u.)
TCGAATTTGATCAGTAGCTTAATTATACTTTAGTACTACCCGGAGTCACCTAGTGCAG	10600 fluorescence intensity (a.u.)
AGTTTATGATAATTTAAATTTATATAGTATGTAGAATGGTCGGAGTCACCTAGTGCAG	14400 fluorescence intensity (a.u.)
ATCGTATCATTGATTTTCACTTAATATGGTGGACCCATCACGGAGTCACCTAGTGCAG	12700 fluorescence intensity (a.u.)
TCTAAATTTAACTTGCATCACATTAGTTCTGGAAAGAGCACGGAGTCACCTAGTGCAG	12200 fluorescence intensity (a.u.)
TCGAACAGGCCCTTAATTATCTGAGCTATCCTGCATGCTTCGGAGTCACCTAGTGCAG	8320 fluorescence intensity (a.u.)
AAAATATATAATTATTATTTATTTTATTATGACATGATATCGGAGTCACCTAGTGCAG	17400 fluorescence intensity (a.u.)
TGTAACTCTCGTATGTAATTGAGTAAAACATGTTGGTGCTCGGAGTCACCTAGTGCAG	4540 fluorescence intensity (a.u.)
AGTCAGCTGATTTAAATATAAACAGGGGTAAGAATTTAAGCGGAGTCACCTAGTGCAG	15000 fluorescence intensity (a.u.)
ATTATCCATTCAATCAAAACAAGCAGGACTACTAGAAAGCCGGAGTCACCTAGTGCAG	8940 fluorescence intensity (a.u.)
TTCTAATAATTTGATATTAGGTCATTCCCTAATATTCGTGCGGAGTCACCTAGTGCAG	25000 fluorescence intensity (a.u.)
TGCCAACTTATCCATCAATTGAGATTAATGATTTGGTCTTCGGAGTCACCTAGTGCAG	13900 fluorescence intensity (a.u.)
TTACTAGATTTATCATTAAACATACTATCATAATATGCAACGGAGTCACCTAGTGCAG	6040 fluorescence intensity (a.u.)
TTTTAAACTAATACTTAATTAATCATATATTAATTAGGTACGGAGTCACCTAGTGCAG	19200 fluorescence intensity (a.u.)
TTAAATATAGTTAATTAAACTAGCTAGCTCCTCCGATCCTCGGAGTCACCTAGTGCAG	12800 fluorescence intensity (a.u.)
TAAGGCAGAAAACCAAGGCCTTGACATTTCTTTTAGGACACGGAGTCACCTAGTGCAG	65000 fluorescence intensity (a.u.)
TTTAGGATTGAAGTAAACTGTAAACTATATGTCTGACCGCCGGAGTCACCTAGTGCAG	16600 fluorescence intensity (a.u.)
TATTCAATAACTAAATTAATGCCTGATTTACGTTGTTCGTCGGAGTCACCTAGTGCAG	17400 fluorescence intensity (a.u.)

Sequence	binding signal
TTTAACATTTCCCCTTATAATTTTACCAAATCACTATGTTCGGAGTCACCTAGTGCAG	4600 fluorescence intensity (a.u.)
TGATGATTTGATTTGATTTGATTCAATCTCCAAATCGATCCGGAGTCACCTAGTGCAG	65100 fluorescence intensity (a.u.)
TCTCTGTGATTGAAACCTTGTCTCTGAAATGCTTGAGGGCCGGAGTCACCTAGTGCAG	55400 fluorescence intensity (a.u.)
ATCCATGTAAATTAACTCATCCAATGTGACAGCACGACGCCGGAGTCACCTAGTGCAG	8800 fluorescence intensity (a.u.)
AAAATTGAAAGTTTGATTGAAATTAGAACGATGTGACGAACGGAGTCACCTAGTGCAG	35500 fluorescence intensity (a.u.)
AGCCATGCATCAACACGTAATTAAGTACTAGTTGACAGTGCGGAGTCACCTAGTGCAG	4190 fluorescence intensity (a.u.)
AATGATGATTGATGGGTCATGGCACAAGGACGCTAAACCGCGGAGTCACCTAGTGCAG	40700 fluorescence intensity (a.u.)
TTTGATTTATATGCCATTGCCTTTGCTGAACAGAAAAGCTCGGAGTCACCTAGTGCAG	37600 fluorescence intensity (a.u.)
TTTCATGTAAATTAACACGAGCCTGAATCCTCCGTTGAAGCGGAGTCACCTAGTGCAG	3750 fluorescence intensity (a.u.)
CAAATTGGTGGGTGATTGCTAATTTATAACTGTTCGTATTCGGAGTCACCTAGTGCAG	64100 fluorescence intensity (a.u.)
AATGATTAGAATTTGGTAAAGTAGAGGACAAAGATAAAATCGGAGTCACCTAGTGCAG	7910 fluorescence intensity (a.u.)
GTTGATGTGATGGAAAATGACTGAAGATTGGATCTAAACTCGGAGTCACCTAGTGCAG	31100 fluorescence intensity (a.u.)
GCCCTACACAATTTAATTACGTTGACACTGGCCGGTCTTACGGAGTCACCTAGTGCAG	7560 fluorescence intensity (a.u.)
GGGGATTAATGGATTATAATGTGTCTTATAACTAAAAGGACGGAGTCACCTAGTGCAG	15100 fluorescence intensity (a.u.)
AATCTCAAATTGAATCCATTTTATTTGATGACGATTTATTCGGAGTCACCTAGTGCAG	9810 fluorescence intensity (a.u.)
CCGGGTGATTGGCATGAATCTGAATGGCTGAATCCTGATGCGGAGTCACCTAGTGCAG	53400 fluorescence intensity (a.u.)
TATATATATATAATTATGCATCCTGGTTAGCAATTAATGTCGGAGTCACCTAGTGCAG	3400 fluorescence intensity (a.u.)
GGCAGCAAGACCAATTTTAATTGAAGACCACGGAAGGAGCCGGAGTCACCTAGTGCAG	3450 fluorescence intensity (a.u.)
ATAAGTTAATTTAAATAAATGGAGTAGAATATTATGATAGCGGAGTCACCTAGTGCAG	26300 fluorescence intensity (a.u.)
GGCTTGATTTATTGATTTGTTCTTTAGTACTCCAGTTCAACGGAGTCACCTAGTGCAG	25700 fluorescence intensity (a.u.)
TAATCATGTTAAATTGATGTTATTAGATTTATCATTAAACCGGAGTCACCTAGTGCAG	14900 fluorescence intensity (a.u.)
CTGAGATGCTAATTGTGTGTACACTGTTGAGCACATTTGACGGAGTCACCTAGTGCAG	3680 fluorescence intensity (a.u.)
TTTTGATTGACAGCGGAAATTACTCGATATTGTTCTTCAACGGAGTCACCTAGTGCAG	64300 fluorescence intensity (a.u.)
ATTCTCGATTTAACACTAATCATCATTATCCTAATAACCACGGAGTCACCTAGTGCAG	6320 fluorescence intensity (a.u.)

From paper PMC7819943, “Rice protein-binding microarrays: a tool to detect cis-acting elements near promoter regions in rice”
